Among the data in PubChem BioAssay (Tox21) are Potency and outcome values, retold here.

Unmarked numbers belong to inactive results. Inconclusive results are not listed. The source made the active and inactive calls. Unless noted, calls come from the whole dose curve; as a rule, active = well fitted curve in the direction sought with a large enough effect in the repeat runs; inconclusive = weak or mixed curves; inactive = no such curve, though single readings can be large; an effect the other way counts as inactive or inconclusive.

Assay [1] in a line: qHTS assay to identify small molecule antagonists of the glucocorticoid receptor (GR) signaling pathway - cell viability counter screen (AID 720693). Note: nearly all actives have a fitted effect of over 55% in size. For orientation: qHTS replaces the single test concentration by a dilution series.
Assay [2] in a line: qHTS assay for identifying genotoxic compounds that show differential cytotoxicity against isogenic chicken DT40 cell lines with known DNA damage response pathways - wild type cell line (AID 743012). Note: nearly all actives have a fitted effect of over 60% in size. Note: potency is the fitted concentration of half-maximal effect. The method, boiled down:
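300 wt DT40 cells/well; cpd (DMSO) pintool-transferred after ~0.5 h at 37 C/5% CO2; 40 h incubation; CellTiter-Glo added, 30 min RT; luminescence read.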

Assay [3] in a line: qHTS assay for identifying genotoxic compounds that show differential cytotoxicity against isogenic chicken DT40 cell lines with known DNA damage response pathways - Rad54/Ku70 mutant cell line (AID 743015). Note: nearly all actives have a fitted effect of over 60% in size. Note: potency is the fitted concentration of half-maximal effect.
Assay [4] is described as follows: qHTS assay to identify small molecule antagonists of the androgen receptor (AR) signaling pathway - cell viability counter screen (AID 743033; note: nearly all actives have a fitted effect of over 45% in size).
Assay [5] in a line: qHTS assay to identify small molecule antagonists of the androgen receptor (AR) signaling pathway using the MDA cell line - cell viability counter screen (AID 743041; note: nearly all actives have a fitted effect of over 45% in size). The method, boiled down: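 Compound exposure lasted 16 h at 37C in MDA-kb2 AR-luc cells stimulated with R1881. Protease-based CellTiter-Fluor reagent was applied for the final 30 min and fluorescence measured.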

The nature of assay [6]: qHTS assay for identifying genotoxic compounds that show differential cytotoxicity against isogenic chicken DT40 cell lines with known DNA damage response pathways - Rev3 mutant cell line (AID 743014). Note: nearly all actives have a fitted effect of over 55% in size. Note: potency is the fitted concentration of half-maximal effect.
Assay [7] concerns the target Androgen receptor (Homo sapiens) (UniProt P10275). As to the kind of experiment: qHTS assay to identify small molecule antagonists of the androgen receptor (AR) signaling pathway (AID 743035; active = well fitted inhibition curve with a large enough effect in the signal ratio in the repeat runs, not every such curve was filed as active; the % refers to the signal ratio). The method, boiled down:
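In this cell-based reporter screen, compounds were tested in concentration series against R1881-activated HEK293 cells expressing beta-lactamase under UAS control; after 16 h at 37C, FRET substrate was added and fluorescence read 2 h later.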

For assay [8] the target is unchanged. As to the kind of experiment: qHTS assay to identify small molecule agonists of the androgen receptor (AR) signaling pathway (AID 743036; active = well fitted activation curve with a large enough effect in the signal ratio in the repeat runs, with a control signal flat, not every such curve was filed as active; the % refers to the signal ratio). The method, boiled down:
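AR-bla HEK293 cells, 2,000/well; 4 h preincubation 37C/5% CO2; compound (DMSO) 16 h at 37C; LiveBLAzer B/G FRET substrate 2 h RT; fluorescence intensity read-out.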

Assay [9] shares this target. As to the kind of experiment: qHTS assay to identify small molecule agonists of the androgen receptor (AR) signaling pathway using the MDA cell line (AID 743040; note: nearly all actives have a fitted effect of over 20% in size). The method, boiled down: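 Testing was done with the MDA-kb2 AR-luc line, a human breast carcinoma stably transfected with MMTV-luciferase containing AR and GR response elements. Cells were exposed 16 h at 37C before ONE-Glo luminescence detection.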

Assay [10] shares this target. As to the kind of experiment: qHTS assay to identify small molecule antagonists of the androgen receptor (AR) signaling pathway using the MDA cell line (AID 743042; note: nearly all actives have a fitted effect of over 55% in size). The method, boiled down: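 MDA-kb2 breast carcinoma cells carrying MMTV-luciferase (AR/GR responsive) were co-treated with compounds and the agonist R1881 for 16 h at 37C. Inhibition read as ONE-Glo luminescence; CellTiter-Fluor fluorescence measured in parallel for cytotoxicity.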

Sequence of Androgen receptor (Homo sapiens) (P10275 whole entry, looked up): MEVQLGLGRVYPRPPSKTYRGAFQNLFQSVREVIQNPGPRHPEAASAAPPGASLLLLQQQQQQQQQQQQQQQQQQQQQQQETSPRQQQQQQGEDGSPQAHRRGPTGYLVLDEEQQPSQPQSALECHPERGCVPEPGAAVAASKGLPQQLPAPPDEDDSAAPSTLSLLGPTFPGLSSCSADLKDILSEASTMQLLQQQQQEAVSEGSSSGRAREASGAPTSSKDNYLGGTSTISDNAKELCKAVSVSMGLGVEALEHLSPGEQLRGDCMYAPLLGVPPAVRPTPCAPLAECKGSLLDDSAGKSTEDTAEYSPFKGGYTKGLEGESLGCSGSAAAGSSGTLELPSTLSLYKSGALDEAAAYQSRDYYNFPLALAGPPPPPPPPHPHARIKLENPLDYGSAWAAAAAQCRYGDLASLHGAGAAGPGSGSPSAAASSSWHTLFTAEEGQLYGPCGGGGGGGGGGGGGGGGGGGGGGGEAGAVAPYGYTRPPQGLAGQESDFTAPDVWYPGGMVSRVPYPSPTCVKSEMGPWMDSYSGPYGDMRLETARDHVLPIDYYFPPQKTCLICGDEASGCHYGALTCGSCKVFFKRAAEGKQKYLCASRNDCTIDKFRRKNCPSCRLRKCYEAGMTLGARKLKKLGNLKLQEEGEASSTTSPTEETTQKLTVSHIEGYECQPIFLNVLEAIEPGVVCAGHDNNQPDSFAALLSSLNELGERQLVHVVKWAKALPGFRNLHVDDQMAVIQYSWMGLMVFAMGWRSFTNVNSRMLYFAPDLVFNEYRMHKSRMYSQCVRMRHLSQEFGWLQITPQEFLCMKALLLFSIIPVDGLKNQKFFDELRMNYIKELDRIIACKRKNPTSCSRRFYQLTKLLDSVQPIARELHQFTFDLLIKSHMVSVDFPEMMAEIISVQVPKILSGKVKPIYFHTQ

Consider `CCOc1cc(OP(=S)(OC)OC)nc(CC)n1`, for which the Potency entry in assay [1], in assay [2], in [3], in [4] and in assay [5] was “inactive” in each case.
Consider `CN(C)C1CCCCC1`, for which the Potency result in assay [1], in assay [2], in assay [3], in assay [4] and in [5] was “inactive” each time.
`CC(=O)OCC1=C(C(=O)O)N2C(=O)[C@@H](N)[C@H]2SC1`: the Potency result in [1], in [6], in assay [3], in assay [4] and in assay [5] was “inactive” each time.
For the compound `CCC1(c2cccc(O)c2)CCCCN(C)C1` (stereo unspecified), the Potency entry in [1], in assay [2], in [3], in assay [4] and in assay [5] was “inactive” throughout.
`S=C=S`: the Potency entry in assay [1], in [6], in [3], in assay [4] and in assay [5] was “inactive” in each case.
Turning to `CN(CCO)CCO`, the Potency entry in assay [1], in assay [2], in assay [3], in assay [4] and in assay [5] was “inactive” in each case.
For the compound `CC#Cc1cc(C)nc(Nc2ccccc2)n1`, the Potency result in assay [1], in [4] and in [5] was “inactive” in each case. Further, the Potency in assay [2] and in [3] was 54.4 µM (active) in each case.
With `Cl/C=C/CCl`, the Potency result in assay [1], in assay [6], in [3], in [4] and in assay [5] was “inactive” in each case.
`C#CC(C)(C)O`: the Potency entry in assay [1], in assay [2], in assay [3], in [4] and in [5] was “inactive” each time.
On to `CCCC(C)C1(CC)C(=O)N=C(S)NC1=O` (stereo unspecified), for which the Potency entry in assay [1], in assay [6], in assay [3], in assay [4] and in [5] was “inactive” throughout.
As for `[P]#[In]`, the Potency entry in [1], in assay [2], in assay [3], in assay [4] and in assay [5] was “inactive” each time.
Turning to `Cn1c(N)nc2c3cccnc3ccc21`, the Potency result in [1], in assay [2], in [3], in assay [4] and in assay [5] was “inactive” throughout.
As for `CCNP(=S)(OC)O/C(C)=C/C(=O)OC(C)C` (stereo unspecified), the Potency result in assay [1] and in assay [4] was “inactive” in each case. Besides, the Potency in assay [6] was 34.4 µM (active); in assay [3], 54.5 µM (active).
As for `C=C(Cl)CCl`, the Potency result in [1], in [2], in assay [3], in assay [4] and in [5] was “inactive” in each case.
With `CC(Cl)(Cl)Cl`, the Potency result in [1], in assay [2], in [3], in assay [4] and in assay [5] was “inactive” in each case.
Turning to `CC[C@H](O)C(C[C@H](C)N(C)C)(c1ccccc1)c1ccccc1`, the Potency result in assay [1], in [4] and in assay [5] was “inactive” in each case. The Potency in assay [2] was 62.3 µM (active).
With `N#CC(Br)(Br)C(N)=O`, the Potency result in assay [1] is “inactive”. For the same compound, the Potency in [6] and in assay [3] was 61.1 µM (active) in each case.
Regarding `N[C@@H](Cc1ccc(Oc2cc(I)c(O)c(I)c2)c(I)c1)C(=O)O`, the Potency entry in [1], in assay [6], in [3], in [4] and in [5] was “inactive” each time.
In the case of `CCN[C@@H](C)Cc1ccccc1`, the Potency result in [1], in assay [2], in assay [4], in [7], in assay [5] and in assay [10] was “inactive” each time. The compound was classed as inactive in [8] and in assay [9].
Turning to `CCCOc1nn(C(=O)NS(=O)(=O)c2ccccc2C(=O)OC)c(=O)n1C`, the Potency result in assay [1], in [2], in assay [3], in [7], in assay [5] and in [10] was “inactive” each time. For the same compound, the compound was classed as inactive in assay [8] and in assay [9].
As to `CCOC(=O)C(Cl)Cc1cc(-n2nc(C)n(C(F)F)c2=O)c(F)cc1Cl` (stereo unspecified), the Potency entry in assay [1], in assay [4] and in assay [5] was “inactive” in each case. The results for the Potency in assay [6] and in assay [3] were 61.1 µM (active) and 54.5 µM (active), respectively.
With `CC(=O)CN(CC(C)=O)N=O`, the Potency entry in assay [1], in assay [6], in assay [3], in assay [4] and in [5] was “inactive” each time.
For the compound `CCCCS(=O)(=O)Cl`, the Potency result in assay [1], in assay [6], in [3], in assay [4] and in assay [5] was “inactive” each time.
Turning to `CC(C)(C)C(=O)Cl`, the Potency entry in [1], in assay [2], in assay [3], in assay [4] and in assay [5] was “inactive” in each case.
For the compound `CN1C(=O)COc2c(C(=O)NC3CN4CCC3CC4)cc(Cl)cc21` (stereo unspecified), the Potency entry in [1], in assay [6], in assay [3], in assay [4] and in assay [5] was “inactive” throughout.
With `BrCCc1ccccc1`, the Potency entry in [1], in assay [6], in [3], in assay [4] and in assay [5] was “inactive” in each case.
As for `CC1N=C(N)OC1c1ccccc1` (stereo unspecified), the Potency result in [1], in assay [2], in assay [3], in assay [4] and in assay [5] was “inactive” throughout.
Take `CCOC(=O)N(C)N=O`: the Potency entry in [1], in [2], in assay [4] and in assay [5] was “inactive” in each case.
For the compound `O=P(O)(O)c1ccccc1`, the Potency result in assay [1], in [6], in assay [3], in [4] and in [5] was “inactive” each time.
Take `C=CCCC#N`: the Potency result in assay [1], in assay [6], in assay [3] and in assay [4] was “inactive” in each case.
For `C=CC1(C)OC(=O)N(c2cc(Cl)cc(Cl)c2)C1=O` (stereo unspecified), the Potency entry in assay [1], in [2], in [4] and in assay [5] was “inactive” throughout. Besides, the Potency in [3] was 61.1 µM (active).
On to `CC[C@H](N)c1ccccc1`, for which the Potency entry in assay [1], in [6], in assay [3], in assay [4], in assay [7] and in [5] was “inactive” each time. For the same compound, the Potency entry in assay [10] is “inactive”. In addition, the result in [8] and in assay [9] was inactive.
As to `COC1=CC(=O)O[C@@H](/C=C/c2ccccc2)C1`, the Potency entry in [1], in assay [2], in assay [3], in assay [4] and in [5] was “inactive” throughout.
Turning to `O=C1CCCCC1Cl` (stereo unspecified), the Potency result in assay [1], in [6], in [3], in assay [4] and in assay [5] was “inactive” in each case.
In the case of `C[C@H](CN1CCOCC1)C(C(=O)N1CCCC1)(c1ccccc1)c1ccccc1`, the Potency result in [1], in [4], in assay [5] and in assay [10] was “inactive” throughout. Besides, the Potency in [3] is 59.1 µM (active). Moreover, the result in assay [8] and in [9] was inactive.
